Bioassay records (PubChem)
Most compounds without a hit are left out; they make up all but 19% or so of the library.
HepG2 tox: qHTS for Inhibitors of TGF-b: Cytotox Counterscreen | HepG2 CAGA-GFP viability, ATP luminescence, 18 h | Potency, µM (highest dose often 46.1 µM), for the others: at the highest dose activity change, negative = cytotoxicity, hits mostly cytotoxic | 410,000 compounds, 0.76% hits; also: potency is read from the fitted curve at half-maximal effect
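HepG2 CAGA-GFP cells (1000/well, DMEM with 1% FBS) received compound, then TGF-beta at 500 pg/mL final, and were incubated 18 hours at 37 degrees C. Viability was read by CellTiter-Glo luminescence. Media-only wells were set as complete cell-killing and DMSO as no toxicity.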
TDP1 cell noCPT: qHTS for Inhibitors of human tyrosyl-DNA phosphodiesterase 1 (TDP1): qHTS in cells in absence of CPT; Potency, µM (series often up to 46.2 µM), for the others: at the top dose activity change, negative = growth inhibition, most hits filed as inhibitors; 420,000 compounds, 15% hits; DT40 Tdp1-/- hTDP1 cells, no CPT, ATP luminescence, 48 h; also: potency is read from the fitted curve at half-maximal effect; % is scaled to controls: 0 for no effect and ±100 for the full control effect; nearly all actives have a fitted effect of over 55% in size
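Seeded 400 DT40-hTDP1 cells/well (vehicle DMSO, no 20 nM CPT); pinned compounds; ≥48 hr at 37 °C; CellTiter-Glo luminescence as viability measure.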
TGFb inhibitor: qHTS for Inhibitors of TGF-b. HepG2 CAGA-GFP TGF-b/SMAD3 reporter, GFP fluorescence, 18 h; TGF-beta stimulated, 500 pg/mL final. Potency, µM (doses to about 46.1 µM), without a hit: top-dose activity, negative = inhibition, most hits filed as inhibitors. 410,000 compounds, 1.2% hits. AID 588855, 2011; also: potency is read from the fitted curve at half-maximal effect; % is scaled to controls: 0 for no effect and ±100 for the full control effect; nearly all actives have a fitted effect of over 65% in size
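HEPG2 CAGA-GFP cells (1000/well, DMEM with 1% FBS) were pre-incubated 2 h at 37 degrees C, given compound by pin tool, then stimulated with TGF-beta at 500 pg/mL final for 18 h before per-cell GFP fluorescence imaging.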
IL1B secr inh: qHTS for Inhibitors of Inflammasome Signaling: IL-1-beta AlphaLISA Primary Screen; THP-1 LPS/ATP IL-1B secretion, AlphaLISA, 16 h; stronger effect = lower value; activity change, % at 57.5 µM; 360,000 compounds, 4.7% hits; in the data active = activity change below about -50%; inconclusive = mostly about -30% to -49%; also: % is scaled to controls: 0 for no effect and ±100 for the full control effect
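THP-1 cells pretreated 1 hr with compounds (up to 57.5 uM final), then stimulated with LPS (250 ng/mL final) plus ATP (1.25 mM final); secreted IL-1B measured by AlphaLISA after 16 hr, decreased signal indicating inhibition.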
DT40 TDP1 CPT: qHTS for Inhibitors of human tyrosyl-DNA phosphodiesterase 1 (TDP1): qHTS in cells in presence of CPT; chicken DT40 Tdp1-/-;hTDP1 cells + 20 nM CPT, ATP luminescence, 48 h; Potency, µM (top dose mostly 46.2 µM), for inactives: top-dose activity change, negative = growth inhibition, usual class: inhibitors; 420,000 compounds, 12% hits; AID 686979, 2013; also: potency is read from the fitted curve at half-maximal effect; % is scaled to controls: 0 for no effect and ±100 for the full control effect; nearly all actives have a fitted effect of over 55% in size
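Chicken DT40 Tdp1-/- cells stably complemented with human TDP1 were seeded at 400 cells/well in medium containing 20 nM camptothecin, exposed to pin-transferred compounds, and grown at 37 °C for at least 48 hr. Viability was read as ATP luminescence.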
S-ASM inh: Inhibitors of Secretory Acid Sphingomyelinase (S-ASM): qHTS. placental ASM, HMU-PC fluorogenic substrate, 60 min. Potency, µM (titrated, usually from 57.5 µM), inactives show top-dose activity change, negative = inhibition, hits mostly inhibitors. 340,000 compounds, 0.006% hits. AID 504937, 2011; also: potency is read from the fitted curve at half-maximal effect
Target sequence (P17405 47-631 limits assumed): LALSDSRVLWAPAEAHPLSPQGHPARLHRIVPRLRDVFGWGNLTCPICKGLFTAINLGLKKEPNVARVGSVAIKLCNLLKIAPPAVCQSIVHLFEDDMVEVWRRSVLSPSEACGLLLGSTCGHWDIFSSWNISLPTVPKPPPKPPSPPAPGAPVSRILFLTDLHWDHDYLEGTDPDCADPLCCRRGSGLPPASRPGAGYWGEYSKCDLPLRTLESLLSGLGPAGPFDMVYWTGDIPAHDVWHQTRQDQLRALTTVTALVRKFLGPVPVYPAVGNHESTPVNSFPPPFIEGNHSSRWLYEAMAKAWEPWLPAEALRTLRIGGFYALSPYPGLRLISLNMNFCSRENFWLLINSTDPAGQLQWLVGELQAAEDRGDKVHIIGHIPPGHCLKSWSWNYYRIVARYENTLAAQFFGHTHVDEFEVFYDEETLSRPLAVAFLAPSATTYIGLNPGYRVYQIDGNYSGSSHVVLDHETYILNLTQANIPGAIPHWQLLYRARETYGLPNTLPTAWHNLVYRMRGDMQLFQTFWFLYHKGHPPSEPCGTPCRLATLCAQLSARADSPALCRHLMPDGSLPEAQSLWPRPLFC
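Fluorescence read-out (Ex 386 nm, Em 447 nm) after stopping the reaction at pH 10. Enzyme: ASM from human placenta; substrate HMU-PC0, 9 uM final; 60 min, 37 °C. Compound preincubation 10 min, ambient temperature.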
The depositor's hits bear a star; [ ] = another dose, or the depositor's remark. Unless noted, calls follow the shape of the dose curve; as a rule, active = well fitted curve in the direction sought with a large enough effect; inconclusive = small, poorly fitted or top-dose-only effect, or another doubt; inactive = no such curve, though single readings can be large; an effect the other way counts as inactive or inconclusive.

Screening CC1=C(C(=O)OC(C)C)C2(O)C(=O)c3ccccc3C2(O)N1 (stereo unspecified) returned HepG2 tox -7%, TDP1 cell noCPT -24%, TGFb inhibitor -13%, IL1B secr inh -13, DT40 TDP1 CPT -30% and S-ASM inh 3%.
For COc1ccc(NC(=S)N(Cc2cccnc2)Cc2ccco2)cc1 the results were HepG2 tox 0%, TDP1 cell noCPT -15%, TGFb inhibitor 3%, IL1B secr inh 20, DT40 TDP1 CPT 2% and S-ASM inh 7%.
For CC(C)NC(=O)c1cccc2c(-c3ccc(F)c(F)c3)coc12 the results were HepG2 tox -13%, TDP1 cell noCPT 21µM*, TGFb inhibitor 10%, IL1B secr inh -26 and DT40 TDP1 CPT inconclusive.
Screening O=C1[C@H]2CCCC[C@H]2C(=O)N1CCCCN1CCN(c2nsc3ccccc23)CC1 returned HepG2 tox -17%, TDP1 cell noCPT 13µM*, TGFb inhibitor inconclusive, IL1B secr inh -65*, DT40 TDP1 CPT 21µM* and S-ASM inh -6%.
For Cc1ccccc1NC(=O)c1csc2c1CCCC2 the results were HepG2 tox -21%, TDP1 cell noCPT 21µM*, TGFb inhibitor 1%, IL1B secr inh -22, DT40 TDP1 CPT 5.8µM* and S-ASM inh 3%.
For CC(=O)N(C)c1ccc(N=Nc2ccc3ncccc3c2)cc1 the results were HepG2 tox -18%, TDP1 cell noCPT 15µM*, TGFb inhibitor -1%, IL1B secr inh inconclusive, DT40 TDP1 CPT inconclusive and S-ASM inh -1%.
CCc1cc(=O)oc2c(C)c(OCC(=O)N3CCCc4ccccc43)ccc12 was read as HepG2 tox -54%, TDP1 cell noCPT inconclusive, TGFb inhibitor inconclusive, IL1B secr inh -20, DT40 TDP1 CPT 18µM* and S-ASM inh -3%.
Screening CCCCn1nnnc1C1(C)CCC(=O)N1CCc1ccccc1F (stereo unspecified) returned TDP1 cell noCPT -20%, IL1B secr inh 14 and DT40 TDP1 CPT -4%.
Screening COC(=O)C1=C(C)NC(C)=C(C(=O)OC)C1c1cc2cc(C)ccc2[nH]c1=O returned HepG2 tox 0%, TDP1 cell noCPT -25%, TGFb inhibitor inconclusive, IL1B secr inh 8, DT40 TDP1 CPT -19% and S-ASM inh 49%.
CCOC(=O)C1(CCOc2ccccc2)CCN(Cc2cc(OC)ccc2OC)CC1 was read as HepG2 tox -55%, TDP1 cell noCPT 15µM*, TGFb inhibitor inconclusive, IL1B secr inh -7, DT40 TDP1 CPT inconclusive and S-ASM inh 10%.
`COc1ccc(C(=O)NC2CCN(Cc3ccccc3)C2)cc1S(=O)(=O)N1CCOCC1` (stereo unspecified) gave HepG2 tox -13%, TDP1 cell noCPT 7%, TGFb inhibitor 2%, IL1B secr inh inconclusive, DT40 TDP1 CPT -14% and S-ASM inh 4%.
Screening CCN1CCN(S(=O)(=O)c2ccc(Cl)c(C(=O)N(C)Cc3ccc(F)cc3)c2)CC1 returned HepG2 tox -14%, TDP1 cell noCPT inconclusive, TGFb inhibitor -6%, IL1B secr inh -5, DT40 TDP1 CPT -30% and S-ASM inh 3%.
For Cc1cnc(-n2ncc(C(=O)NCCc3ccccn3)c2C)nc1-c1ccc(F)cc1 the results were TDP1 cell noCPT inconclusive and DT40 TDP1 CPT 3%[9.04 µM].
